Measured values: PubChem BioAssay AID652058 (Broad Institute, 2013)
Among all 1,200 compounds or so, about 870 (72%) were called active. Inconclusive results (about 3%) are left out. So high a share suggests a set chosen from earlier hits. Only a sample is shown. Results with a measured potency or affinity are listed apart. Values without a mark were called inactive.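 The calls were made as follows: active = every test run fits a falling curve whose half-maximal concentration is at most twice the top valid dose; inconclusive = runs disagree, or flat 30 to 70% inhibition, or poor fit; inactive = every run inactive: flat, rising or weaker potency.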

Assay: ZM109 Env clade C HIV-1 fusion inhibitors, dose response, HeLa effector, CEM target cells, luciferase, cherry-pick (AID 652058);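 also: 0% = neutral control wells and -100% = maraviroc 300 nM wells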
Settings: HeLa Env/CEM cell fusion, 16-24 h; series mostly up to 35 µM; activity change, negative = inhibition: at the top concentration

Compound | activity change, negative = inhibition
COc1ccccc1S(=O)(=O)Cc1ccc(C(=O)N2CCN(c3cccc(Cl)c3)CC2)o1 | 188% [at 16 µM]
COc1ccc(OCC(=O)Nc2ccccc2N2CCCCC2)cc1 | 271%
CCOC(=O)C1CCN(C(=O)c2ccc3c(c2)C(=O)N(c2ccccc2C)C3=O)CC1 | 41%
Cc1cc(Cl)ccc1OCC(=O)NNC(=O)C1CSC2(C)CCC(=O)N12 (stereo not given) | 14.6%
CS(=O)(=O)N1CCN(c2ccccc2NC(=O)C(c2ccccc2)c2ccccc2)CC1 | -0.512%
O=C(c1ccc(Cl)s1)N1CCN(c2nc3ccccc3s2)CC1 | -41.6%
CCOC(=O)c1cccc(NS(=O)(=O)c2ccc(NC(C)=O)cc2)c1 | 61.5%
O=C(Nc1ccc(CN2CCS(=O)(=O)CC2)cc1)c1ccc(C(F)(F)F)cc1 | -27.4%
O=C(Nc1cc2c3c(c1)CC(=O)N3CCC2)c1ccc(Cl)cc1 | 162%
C=CC[n+]1c(-c2ccc(C)cc2)csc1NNC(=O)Nc1ccccc1 | -55.6% [at 16 µM]
Cc1noc(C)c1S(=O)(=O)N(C)C[C@H]1Oc2ccc(NC(=O)Nc3ccccc3)cc2CC(=O)N([C@H](C)CO)C[C@H]1C | 18%
N#C/C(=N\Nc1ccc(Cl)cc1)C(=O)c1ccccc1 | 7.69%
CCCn1c(=S)[nH]c2cc(C(=O)N3CCCC(C(=O)OCC)C3)ccc2c1=O (stereo not given) | -20.2%
CN(C(=O)c1cccc(NC(=O)Cc2cccc(NC(=O)C3CCCN(C(=O)C4CCC4)C3)c2)c1)C1CCC1 (stereo not given) | -13.5%
COc1ccc(S(=O)(=O)N2CCCCC2)cc1NC(=O)CN(Cc1ccco1)Cc1ccco1 | -3.11%
CCc1cc2c(NCc3ccco3)ncnc2s1 | -21.6%
O=C(COC(=O)c1ncc(Cl)c(Cl)c1Cl)NCc1cccs1 | -0.439%
COc1ccc(-c2cc(=O)oc3c(C)c(O)ccc23)cc1 | -27.8%
COc1cccc(S(=O)(=O)N(C)C[C@H]2Oc3cc(C#CCC(C)C)ccc3S(=O)(=O)N([C@H](C)CO)C[C@H]2C)c1 | -3.45%
COc1cccc(S(=O)(=O)N(C)C[C@@H]2Oc3cc(C#CCC(C)C)ccc3S(=O)(=O)N([C@H](C)CO)C[C@@H]2C)c1 | -39.7%
COc1ccc(OC)c(-c2cc(C(=O)Nc3c(C)nn(Cc4ccc(Cl)cc4)c3C)no2)c1 | 14.8%
CC(Cl)=CCn1c(NCCc2ccccc2)nc2c1c(=O)n(C)c(=O)n2C | -36.6% [at 16 µM]
C[C@@H]1CN([C@@H](C)CO)C(=O)c2cc(NC(=O)c3ccncc3)ccc2O[C@H]1CN(C)Cc1ccncc1 | 5.72%

Compound | activity change, negative = inhibition
C[C@@H]1CN([C@@H](C)CO)C(=O)c2cc(NC(=O)c3ccncc3)ccc2O[C@@H]1CN(C)Cc1ccncc1 | 10.1%
CCCCNC(=O)C[C@H]1C[C@@]2(C(=O)OC)C(=C[C@H](C(C)(C)C)O[C@@H]2C)N(Cc2ccc3c(c2)OCO3)C1=O | -40%
CC(C)OCCCn1c(=S)[nH]c2ccc(N3CCOCC3)cc2c1=O | -35.9%
COCCn1c(=S)[nH]c2cc(C(=O)N3CCN(Cc4ccc5c(c4)OCO5)CC3)ccc2c1=O | 5.41%
O=S(=O)(c1ccccc1Cl)N1CCCC1c1nc(-c2ccc(Cl)cc2)no1 (stereo not given) | -56.4%
O=C(C[C@@H]1C=C[C@@H](NC(=O)Nc2ccc3c(c2)OCO3)[C@H](CO)O1)NCc1ccc(F)cc1 | -30.8%
CCS(=O)(=O)N[C@H]1CC[C@@H](CC(=O)NCc2ccc(Cl)cc2)O[C@@H]1CO | 50.7%
Nc1c(S(=O)(=O)c2ccccc2)cnc2c(-c3ccc(F)cc3)cnn12 | 133%
COc1ccc(OC)c(NC(=O)COc2ccc3c(c2)CCC3)c1 | 0.146%
COc1ccc(S(=O)(=O)NNC(=O)C2Cc3c(ccc4ccccc34)O2)cc1 (stereo not given) | -56.4%
COc1ccc(CCNC(=O)COC(=O)c2cccn2C)cc1 | -31.2%
COc1ccc(CCCC(=O)NCCc2ccccc2)c(C)c1 | 33%
Cc1[nH]nc2c1C1(C(=O)N(Cc3ccc(Cl)cc3)c3ccccc31)C(C#N)=C(N)O2 (stereo not given) | -29.2%
Cc1ccccc1OCCCCn1cnc2ccccc21 | 23.8% [at 16 µM]
O=C(Nc1ccncc1)c1ccc(Cl)c(S(=O)(=O)N2CCc3ccccc32)c1 | 36.8% [at 16 µM]
Cc1ccc(C(=O)NCc2ccccn2)cc1S(=O)(=O)N1CCCCC1 | -1.12%
COc1cccc(/C=N/NC(=O)CC2C(=O)NN=C2C)c1O (stereo not given) | 14.3%
O=C(C[C@@H]1CC[C@@H](NC(=O)c2ccncc2)[C@H](CO)O1)NCCc1ccncc1 | 83%
CN(C)CC(=O)Nc1ccc2c(c1)[C@H]1C[C@H](CC(=O)NCc3cccc(F)c3)O[C@@H](CO)[C@H]1O2 | 113%
CCCCn1c(CN(C)Cc2ccccc2)nc2c1c(=O)n(C)c(=O)n2C | 78.3%
CC(C)n1c(NCCc2ccccc2)nc2c1c(=O)n(C)c(=O)n2C | -21.3%
CC1CN(S(=O)(=O)c2cc(C(=O)NCCC3=CCCCC3)ccc2Cl)CC(C)O1 (stereo not given) | -20.5% [at 16 µM]
